Results filed as inconclusive are left out. The source made the active and inactive calls. Calls come from the whole dose curve; as a rule, active = well fitted curve in the direction sought with a large enough effect; inconclusive = small, poorly fitted or top-dose-only effect, or another doubt; inactive = no such curve, though single readings can be large; an effect the other way counts as inactive or inconclusive.
What was measured:
[1] = Cellular Toxicity (caspase-3) Renal Proximal Tubule (AID 667); conditions: renal proximal tubule cells; at 91.7 µM (top of the series), primary cells freshly taken from rat, solvent-only wells 0%, staurosporine 100% unless noted;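 note: cells exposed to compound for 16 hours at 37 °C before detection; 0% = DMSO basal and 100% = 10 µM staurosporine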
Procedure, shortened: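 Caspase 3/7 activation measured by luminescent aminoluciferin release in primary rat proximal tubule cells after 16 hr compound exposure at 37 °C. AC50 from Hill-fitted concentration-response, scaled between DMSO and 10 uM staurosporine.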

[2] = target: Cytochrome P450 3A4 (Homo sapiens) (UniProt P08684); assay: qHTS Assay for Inhibitors and Substrates of Cytochrome P450 3A4 (AID 884); note: % is set by controls: 0 for no effect and ±100 for the full control effect; nearly all actives have a fitted effect of over 50% in size
Cytochrome P450 3A4 (Homo sapiens), sequence (P08684 whole entry, looked up): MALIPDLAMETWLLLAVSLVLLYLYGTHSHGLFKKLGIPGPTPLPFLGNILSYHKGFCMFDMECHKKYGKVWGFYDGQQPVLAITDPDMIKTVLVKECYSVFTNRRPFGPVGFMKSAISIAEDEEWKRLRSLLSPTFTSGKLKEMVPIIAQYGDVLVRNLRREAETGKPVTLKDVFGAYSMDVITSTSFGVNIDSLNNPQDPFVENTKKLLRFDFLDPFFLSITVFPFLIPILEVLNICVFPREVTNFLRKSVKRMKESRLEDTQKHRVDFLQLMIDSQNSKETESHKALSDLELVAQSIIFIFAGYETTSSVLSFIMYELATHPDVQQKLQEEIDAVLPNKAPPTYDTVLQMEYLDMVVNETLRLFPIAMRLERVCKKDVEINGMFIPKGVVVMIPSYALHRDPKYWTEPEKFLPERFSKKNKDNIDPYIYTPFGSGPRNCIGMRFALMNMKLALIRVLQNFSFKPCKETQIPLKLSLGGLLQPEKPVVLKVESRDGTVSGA
Procedure, shortened: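 Luminescent readout of luciferin produced by CYP3A4 (20 nM) dealkylation of Luciferin-PPXE, 25 uM (its KM). NADPH-driven reaction ran 60 min at RT after 10 min compound preincubation; data scaled to 57 uM ketoconazole as 100% inhibition.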

[3] = Confirmation and Secondary Assay for Modulators of Hemoglobin Beta Chain Splicing at IVS2 654 locus (AID 910);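 note: HeLa cells stably carrying EGFP split by mutant beta-globin IVS2-654 intron; % of control where 0% means no effect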
Procedure, shortened: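 HeLa cells stably expressing EGFP interrupted by β-globin IVS2-654 intron, seeded overnight in Opti-MEM/2% FCS, then treated 2 days at 37 °C. Restored splicing read as total peak GFP intensity per well by laser scanning cytometry (488 nm excitation, 500–520 nm emission); 500 nM antisense PNA as control.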

[4] = Cell Viability - LYMP2-001 (AID 921);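 note: 0% = DMSO only and full inhibition = tetraoctylammonium bromide control wells; nearly all actives have a fitted effect of over 70% in size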
Procedure, shortened: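 Cellular ATP loss read by luciferase luminescence after 24 h compound exposure at 37 C in complete medium. LYMP2-001 lymphoblastoid cells, 2500/well; qHTS concentration-response data fitted with Hill equation for AC50.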

[5] = Confirmation and Secondary Assay for Modulators of Hemoglobin Beta Chain Splicing at IVS2 705 locus (AID 930);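 note: HeLa cells stably expressing the EGFP-705 splicing reporter; GFP fluorescence per well restored by corrected splicing of the IVS2-705 intron in EGFP; % of control where 0% means no effect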
Procedure, shortened: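 Per-well GFP, captured at 1 x 8 µm resolution with 488 nm excitation, served as the read-out for HeLa EGFP-705 cells incubated 2 days with test compound versus DMSO.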

[6] = MultiTox-Fluor Cytotoxicity Assay - LYMP1-001 - Dead Cells (AID 946);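 note: 0% = DMSO and 100% = tetraoctylammonium bromide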
Procedure, shortened: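 LYMP1-001 lymphoblastoid cells (2500/well) treated 16 h at 37 C. Dead-cell protease cleavage of bis-AAF-R110 read at Ex/Em 485/520. Normalized to DMSO and 15 uM tetraoctylammonium bromide; AC50 from Hill fits.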

[7] = MultiTox-Fluor Cytotoxicity Assay - LYMP1-001 - Live Cells (AID 947);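 note: 0% = DMSO only and full inhibition = tetraoctylammonium bromide control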
[8] = Cell Viability - LYMP1-002 - Assay at 16 hr (AID 948);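 note: 0% = DMSO alone and full effect = 92 µM tetraoctylammonium bromide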
Procedure, shortened: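 ATP luminescence (CellTiter-Glo) was measured after 16 hr compound exposure at 37 C of 2500 lymphoblastoid LYMP1-002 cells per well. Concentration-response curves were fitted with the Hill equation to give AC50.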

[9] = MultiTox-Fluor Cytotoxicity Assay - LYMP1-002 - Dead Cells (AID 960);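 note: 0% = DMSO and 100% = tetraoctylammonium bromide; nearly all actives have a fitted effect of over 60% in size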
Procedure, shortened: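 Concentration-dependent increases in membrane-leaked protease activity are quantified in LYMP1-002 cells after 16 hr treatment; values are normalized against DMSO and tetraoctylammonium bromide (15 uM) controls and AC50 derived by Hill modeling.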

[10] = MultiTox-Fluor Cytotoxicity Assay - LYMP1-003 - Dead Cells (AID 961);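 note: 0% = DMSO and 100% = tetraoctylammonium bromide; nearly all actives have a fitted effect of over 70% in size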
Procedure, shortened: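 LYMP1-003 human lymphoblastoid cells (2500/well) exposed to compound 16 h at 37 C in complete medium; dead-cell protease read with bis-AAF-R110 fluorescence (Ex/Em 485/520) after 60 min at room temperature. Normalized to DMSO and 15 uM tetraoctylammonium bromide; AC50 from Hill fit.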

[11] = MultiTox-Fluor Cytotoxicity Assay - LYMP1-003 - Live Cells (AID 962);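 note: 0% = DMSO only and full loss = 92 µM tetraoctylammonium bromide; cytotoxic hits lower the live-cell protease signal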
Procedure, shortened: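 Human lymphoblastoid line LYMP1-003 in complete culture medium, treated 16 hr with titrated compounds. Viable cells quantified via cell-permeant GF-AFC substrate fluorescence; AC50 derived by Hill fitting.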

[12] = Cell Viability - LYMP1-003 - Assay at 24 hr (AID 963);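 note: plate controls were DMSO only for no effect and tetraoctylammonium bromide positive control for full effect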
Procedure, shortened: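 The lymphoblastoid line was treated with titrated compounds for 24 hours, and viable cell number estimated from luciferase-based ATP luminescence.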

[13] = Cell Viability - LYMP1-003 - Assay at 40 hr (AID 964); note: % is set by controls: 0 for no effect and ±100 for the full control effect; nearly all actives have a fitted effect of over 60% in size
Procedure, shortened: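 Acute toxicity is scored as a concentration-dependent loss of intracellular ATP in LYMP1-003 cells (2500/well, complete medium) after 40 hr at 37 C, measured by CellTiter-Glo luminescence; AC50 values derive from standard Hill modelling.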

[14] = Cell Viability - LYMP2-003 (AID 965);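 note: cells exposed to compounds for 24 h before reading; 0% = DMSO only and full effect = 92 µM tetraoctylammonium bromide; nearly all actives have a fitted effect of over 50% in size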
Procedure, shortened: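 CellTiter-Glo luminescence quantified ATP loss after 24 h compound treatment of LYMP2-003 lymphoblastoid cells at 37 C. Titration series were fitted with the standard Hill equation to give AC50.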

[15] = Cell Viability - LYMP2-004 (AID 966);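 note: plate controls were DMSO only for no effect and tetraoctylammonium bromide control for full effect; nearly all actives have a fitted effect of over 65% in size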
Procedure, shortened: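 Viable-cell number estimated from ATP luminescence (CellTiter-Glo) in 2500 human lymphoblastoid cells/well after 24 hr at 37 C with compound. AC50 fitted to the standard Hill equation.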

[16] = Cell Viability - LYMP2-005 (AID 967);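 note: plate controls were DMSO only for no effect and 92 µM tetraoctylammonium bromide control for full effect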
Procedure, shortened: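 LYMP2-005 human lymphoblastoid cells (2500/well) were treated with compounds for 24 h at 37 C. Intracellular ATP was then measured by CellTiter-Glo luminescence after 30 min at room temperature. AC50 values came from Hill-equation fits of qHTS concentration-response data.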

[17] = Cell Viability - LYMP2-009 (AID 968);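 note: 0% = DMSO alone and the full-kill end = tetraoctylammonium bromide at 92 µM; nearly all actives have a fitted effect of over 55% in size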
[18] = Cell Viability - LYMP2-011 (AID 969);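 note: 0% = DMSO only and full inhibition = 92 µM tetraoctylammonium bromide; nearly all actives have a fitted effect of over 60% in size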
Procedure, shortened: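 Cells seeded at 2500 per well rest 5 hr before compound addition, then incubate 24 hr at 37 C. CellTiter-Glo reagent is added for 30 min at room temperature before luminescence detection.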

[19] = Cell Viability - LYMP2-013 (AID 970);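 note: 0% = DMSO only and full inhibition = tetraoctylammonium bromide control; nearly all actives have a fitted effect of over 55% in size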
Procedure, shortened: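 In complete culture medium, human lymphoblastoid cells were dosed for 24 hr at 37 C, with tetraoctylammonium bromide (6.4pM to 92 uM) as positive control. Viability reflects luciferase-based ATP signal; AC50 derived from concentration-response curves.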

[20] = Cell Viability - LYMP2-015 (AID 971);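 note: 0% = DMSO only and full effect = 92 µM tetraoctylammonium bromide; nearly all actives have a fitted effect of over 55% in size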
Procedure, shortened: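 AC50 values reflect Hill-model fits of ATP-based luminescence (CellTiter-Glo) from a human lymphoblastoid line, 2500 cells/well, treated 24 hr at 37 C.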

[21] = Cell Viability - LYMP2-017 (AID 972);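 note: cells exposed to compound for 24 hours at 37 °C; % is set by controls: 0 for no effect and ±100 for the full control effect; nearly all actives have a fitted effect of over 55% in size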
Procedure, shortened: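 In this qHTS format, lymphoblastoid cells in complete medium receive test compound for a day at 37 C before ATP content is quantified by luciferase luminescence. Reported AC50 figures come from standard Hill-equation curve fitting.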

[22] = Cell Viability - LYMP2-019 (AID 973)
Procedure, shortened: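 AC50 values come from Hill-equation modelling of qHTS concentration-response curves, where viability is measured as luciferase-based ATP luminescence in the lymphoblastoid line after 24 hr compound exposure in complete culture medium.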

[23] = Cell Viability - LYMP2-021 (AID 974)
Procedure, shortened: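 In qHTS format, compounds are tested against 2500 lymphoblastoid cells per well for 24 h; viable cell number is inferred from ATP-driven luciferase light, and Hill-equation fitting yields AC50 values.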

CCCCOC(=O)c1ccccc1C(=O)OCCCC
inactive: caspase-3 activation [1] -0.0975% [at 91.7 µM] | Potency [2] | Potency [3] | Potency [4] | Potency [5] | Potency [6] | Potency [7] | Potency [8] | Potency [9] | Potency [10] | Potency [11] | Potency [12] | Potency [13] | Potency [14] | Potency [15] | Potency [16] | Potency [17] | Potency [18] | Potency [19] | Potency [20] | Potency [21] | Potency [22] | Potency [23]

From PubChem BioAssay (NCATS)
